Results reported in PubChem BioAssay (NCI).
The panel holds about 83,000 compounds, 20% with a hit somewhere; the sample as a whole holds those more often.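 Testing used 96-well plates and a 48-hour single-concentration exposure. Example: -40 means 40% of the starting cells died.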 Unmarked numbers belong to inactive results. Activity calls are given as the source filed them. The calls were made as follows: active = growth percent below 10; inactive = the rest.

Tests used:
Test in all cases: NCI-60 one-dose screen, 48 h (100 = growth as untreated, 0 = no growth, -100 = all killed)
Settings in all cases: 10 µM unless noted
HCT-15 colon = system: HCT-15 colon
HT29 colon = system: HT29 colon
SNB-75 CNS = system: SNB-75 CNS
SNB-19 CNS = system: SNB-19 CNS
U251 CNS = system: U251 CNS
PC-3 prostate = system: PC-3 prostate
SK-MEL-5 melanoma = system: SK-MEL-5 melanoma
LOX IMVI melanoma = system: LOX IMVI melanoma
SK-MEL-28 melanoma = system: SK-MEL-28 melanoma
UACC-62 melanoma = system: UACC-62 melanoma

| SMILES | growth (HCT-15 colon) | growth (HT29 colon) | growth (SNB-75 CNS) | growth (SNB-19 CNS) | growth (U251 CNS) | growth (PC-3 prostate) | growth (SK-MEL-5 melanoma) | growth (LOX IMVI melanoma) | growth (SK-MEL-28 melanoma) | growth (UACC-62 melanoma) |
| --- | --- | --- | --- | --- | --- | --- | --- | --- | --- | --- |
| COC1CC(O)C2=C(CC3C(/C(C)=C\CC=C(C)C)CCC3(C)O2)C1=O (configuration not stated) | 110% | 99.4% | 107% | 103% | 99% | 93.6% | 99.2% | 106% | 119% |  |
| CC(C)=CCC[C@](C)(O)C1CC[C@]2(C)[C@@H]1CC[C@@H]1[C@@]3(C)CC/C(=N\OCCC#N)C(C)(C)[C@@H]3CC[C@]12C (some centres not stated) | 83.4% | 65.1% | 77.8% | 92.4% | 90.3% | 62.3% | 85.8% | 89.2% | 94.1% |  |
| Cc1ccc2c(n1)C[C@H](C(C)(C)O)CC[C@H]2C | 99.4% | 107% | 91.8% | 91.8% | 94.4% | 104% | 98.9% | 101% | 106% |  |
| Nc1nc(=O)n([C@H]2CC=C(CO)O2)cc1F | 101% | 91.9% | 102% | 96.3% | 95% | 92.1% | 100% | 92.5% | 105% |  |
| C#Cc1c(I)n(C2OC(CO[Si](C)(C)C(C)(C)C)C3OC(C)(C)OC32)c(=O)[nH]c1=O (configuration not stated) | -9.25% (active) | 38.6% | 86.8% | 94.2% | 3.76% (active) | -61.1% (active) | 96.6% | -80.6% (active) | -56.7% (active) |  |
| NS(=O)(=O)Oc1cccc(-c2nc3sccn3c2-c2ccccc2)c1 | 29% | 27% | -9.42% (active) | 51.1% | 36.3% | 72.4% | 32.3% | 49.5% | 60.4% |  |
| O=C(Nc1ncc(Cc2ccccc2)s1)c1ccc2c(c1)OCCO2 | 7.07% (active) | 4.31% (active) | 9.1% (active) | 35.4% | 14.2% | 27.1% | -29.7% (active) | 10.6% | 66.3% |  |
| N#CC1=C(N)Oc2c(ccc3cccnc23)C1c1ccccc1 (configuration not stated) | 28% | 12.6% | -6.14% (active) | 52.7% | 23.1% | 22.8% | 6.58% (active) | 33.7% | 49.4% |  |
| COc1cccc(CNc2nnc(C)c(C)n2)c1O | 98.9% | 105% | 100% | 93.4% | 99.1% | 87.2% | 91.6% | 98.8% | 109% |  |
| O=C(O)/C=C\C(=O)Nc1ccc2c(c1)Cc1cc(F)ccc1-2 | 100% | 96.3% | 86% | 103% | 106% | 97.3% | 101% | 96.4% | 105% |  |
| COC(=O)c1nc(-c2ccccc2)oc1S(=O)(=O)N1CCN(c2ccc(OC)cc2)CC1 | 42.8% | 43.8% | 101% | 97.8% | 90.8% | 63.9% | 90.8% | 62.9% | 88.3% |  |
| COc1ccc2c(c1)C(c1c[nH]c3ccccc13)(c1c[nH]c3ccccc13)CCO2 | 41.8% | 23.8% | 28% | 66.4% | 42.2% | 31% | 66.2% | 42.6% | 54.2% |  |
| COC(=O)[C@H](C)NC(=O)c1ccc(NC(=O)c2[nH]c(C)c(Cl)c2Cl)c(OCCN)c1 | 99.9% | 109% | 98.6% | 101% | 110% | 98.5% | 99.2% | 96.2% | 110% |  |
| COc1cccc(NC(=O)c2sc3nc(C)c(C(=O)c4ccccc4)cc3c2N)c1 | 87% | 102% | 60.8% | 78% | 82.8% | 89.9% | 93.8% | 97.8% | 82.2% |  |
| Brc1ccc(-c2nn(-c3ccccc3)cc2-c2nn[nH]n2)s1 | 96.2% | 117% | 92.7% | 87.3% | 87.8% | 93.7% | 90% | 90.9% |  |  |
| CCN(CC)CCCNC(=O)c1c2c(n3ccccc13)C(=O)c1ncccc1C2=O | -73.6% (active) | -28.5% (active) | -87.2% (active) | -71.3% (active) | -83.8% (active) | -19.8% (active) | -99.2% (active) | -71.2% (active) | 22.8% |  |
| CS(=O)(=O)c1cccc(Nc2ncc3cc(-c4ccccc4Cl)ccc3n2)c1 | 12.1% | 1.92% (active) | -11.4% (active) | 36.2% | 16.6% | 12.3% | -49.1% (active) | -6.95% (active) | 19.7% |  |
| CCN1C(=O)N(CC)C2C1NN=c1s/c(=C3\C(=O)N(C)c4ccccc43)c(=O)n12 (configuration not stated) | 22.2% | 11.5% | -10.8% (active) | 37.2% | 34.9% | 35% | 32.8% | 47.7% | 52.6% |  |
| CN(C)C(=S)NN=C(c1ccccn1)c1ccccn1 | 37.3% | 27.9% | -22.2% (active) | 32.7% | 18.1% | 37.7% | -19.8% (active) | 8.85% (active) | 30.7% |  |
| COc1ccc(Nc2nc(Nc3cc(C)[nH]n3)c3cc(OC)c(OC)cc3n2)cc1 | -83.1% [20 µM] (active) | -61.2% [20 µM] (active) | -94.5% [20 µM] (active) | -99.2% [20 µM] (active) | -69.8% [20 µM] (active) | -80.7% [20 µM] (active) | -84.7% [20 µM] (active) | -92.6% [20 µM] (active) |  |  |
| C#CCOc1cccc(Nc2c(Cl)c(CCl)nc3ccc(Oc4ccccc4)cc23)c1 | 12.3% | 7.96% (active) | 75.5% | 62.5% | 24.9% | 78% | 30.4% |  | 65.4% | 39.9% |
| O=C(Nc1ncc(Cc2ccccc2Cl)s1)c1ccc2c(c1)OCCO2 | 10.4% | 6.05% (active) | 3.37% (active) | 36% | 14.7% | 23.4% | -25.1% (active) | 23.6% | 76.3% |  |
| COc1ccc(-c2ccc(-c3ccc(C(=N)N)nc3)s2)cc1 | -77% (active) | -43.1% (active) | 116% | 4.32% (active) | -51.9% (active) | -37.4% (active) | 70.8% |  | 93.8% | -94.2% (active) |
| CO[C@H]1CC(c2ccc[nH]2)=N[C@]12O[C@@H](C)C[C@@H]1CCCCCCCc3ccc([nH]3)[C@H]12 | 10.4% | 12.3% | 3.5% (active) | 55.4% | 19.7% | 42.2% | -38.4% (active) | -45.1% (active) | 38.6% |  |
| CC(C)=CC(=O)C1C(=O)c2ccccc2C1=O | 95% | 111% | 90% | 94.7% | 95.1% | 100% | 99.2% | 96.8% | 108% |  |
| COc1ccc(/C=N\NC(=O)c2ccc3nc(-c4ccc(Cl)cc4)[nH]c3c2)cc1 | 57.5% | 21.9% | 91.9% | 24.2% | 7.96% (active) | -4.4% (active) | 33.7% | 0.882% (active) | 12.5% |  |
| CCOC(=O)CC1CSC(N/N=C(/C)c2cccc(C(F)(F)F)c2)=N1 (configuration not stated) | 93.8% | 94.3% | 98.3% | 106% | 98.4% | 97.8% | 105% | 104% | 107% |  |
| O=C(Nc1ncc(Cc2ccc(Cl)cc2)s1)c1ccc2c(c1)OCCO2 | 8.98% (active) | 7.68% (active) | 23% | 43.4% | 17.6% | 30.3% | -21.3% (active) | 31.3% | 76.2% |  |
| C#CC(F)(F)[C@]1(O)CCC2C3CCC4=CC(=O)CCC4=C3[C@@H](c3ccc(N(C)C)cc3)C[C@@]21C (some centres not stated) | 90% | 87.9% | 73.9% | 98.6% | 89.3% | 66% | 84% |  | 109% |  |
| COc1ccc(-n2c(=O)n(-c3ccc(-c4nc5ccc(F)cc5s4)cc3)c(=O)c3cccnc32)cc1 | 101% | 87.3% | 75.2% | 98.5% | 96.9% | 94.5% | 101% |  | 107% | 87.4% |
